Assay outcomes as filed in PubChem BioAssay.
TGFb inhibitor – inhibitors of TGF-b signaling | Potency, µM (doses to about 46.1 µM), for inactives: top-dose activity, negative = inhibition, actives largely listed as inhibitors | 410,000 compounds, 1.2% hits | HepG2 CAGA-GFP TGF-b/SMAD3 reporter, GFP fluorescence, 18 h; TGF-beta stimulated, 500 pg/mL final; also: potency is read from the fitted curve at half-maximal effect; % is scaled to controls: 0 for no effect and ±100 for the full control effect; nearly all actives have a fitted effect of over 65% in size
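HEPG2 CAGA-GFP cells (1000/well, DMEM with 1% FBS) were pre-incubated 2 h at 37 degrees C, given compound by pin tool, then stimulated with TGF-beta at 500 pg/mL final for 18 h before per-cell GFP fluorescence imaging.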
Six1-Eya2 blk – blocks human Six1 binding to Eya2; Q15475+O00167; AlphaScreen GST-Six1/His-Eya2 binding, biochemical; hits give low values; activity change, % (concentration not given with the values); 360,000 compounds, 0.56% hits; AID 651725; in the data active = activity change below about -65%; inconclusive = mostly about -30% to -63%; also: % is scaled to controls: 0 for no effect and ±100 for the full control effect
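Homogeneous AlphaScreen proximity assay pairing GST-Six1 with His-tagged Eya2 (added as 5X mix: 250 nM and 500 nM) in 50 mM Tris pH 8.0, 300 mM NaCl, 1 mM TCEP. Glutathione donor and nickel acceptor beads; 1 h, 37 °C, dark.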
S2 tox – reduces viability in counter-screen for ATXN expression inhibitors; S2 cells (HEK-293 line with an ATXN2-luciferase reporter) viability, CellTiter-Fluor protease fluorescence, 24 h; AID 651635; Potency, µM (titrated, usually from 56.7 µM), hits mostly cytotoxic; 400,000 compounds, 0.49% hits; also: potency is read from the fitted curve at half-maximal effect; nearly all actives have a fitted effect of over 40% in size
ATXN2 expr inh – ATXN2 expression inhibition. HEK-293 ATXN2-luciferase reporter, luminescence, 24 h. Potency, µM (highest dose often 57 µM), without a hit: at the highest dose activity change, negative = inhibition, hits mostly inhibitors. 360,000 compounds, 0.72% hits; also: potency is read from the fitted curve at half-maximal effect; % is scaled to controls: 0 for no effect and ±100 for the full control effect; nearly all actives have a fitted effect of over 55% in size
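ATXN2-luciferase reporter cells (luciferase flanked by upstream and downstream ATXN2 gene portions) were treated 24 h at 37 °C with compounds at up to 57 uM. SteadyGlo luminescence gave expression; GF-AFC fluorescence gave viability.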
CtBP-E1A blk – CtBP/E1A binding inhibition; AlphaScreen GST-E1A/His-CtBP binding, 1536-well; hits give low values; activity change, % (no concentration beside the values); 340,000 compounds, 0.49% hits; in the data active = activity change below about -65%; inconclusive = mostly about -30% to -63%; also: % is scaled to controls: 0 for no effect and ±100 for the full control effect
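Homogeneous bead-based format: GST-tagged E1A captured on glutathione donor beads, His-tagged CtBP on nickel acceptor beads; compounds precede bead addition by 2 h at 37 °C.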
HepG2 viability – kills HepG2 cells in TGF-b inhibitor counter-screen; HepG2 CAGA-GFP viability, ATP luminescence, 18 h; Potency, µM (top dose mostly 46.1 µM), for the others: top-dose activity change, negative = cytotoxicity, usual class: cytotoxic; 410,000 compounds, 0.76% hits; AID 588856; also: potency is read from the fitted curve at half-maximal effect
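CellTiter-Glo luminescence gave cytotoxicity after 18 hours at 37 degrees C. The cells were HepG2 CAGA-GFP in 1% FBS DMEM, stimulated with 500 pg/mL TGF-beta after compound addition. %Activity was normalised to no-cell wells (complete cell-killing) and DMSO (no toxicity), and curves were fitted and classified.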
* hit, by the source's call; i = inactive; ? = inconclusive; nt = no result given; ! = a repeat was not active. Compounds with a hit are over-represented: about 2.8% of the library has one in this group of screens. Unless noted, calls follow the shape of the dose curve; as a rule, active = well fitted curve in the direction sought with a large enough effect; inconclusive = small, poorly fitted or top-dose-only effect, or another doubt; inactive = no such curve, though single readings can be large; an effect the other way counts as inactive or inconclusive.

SMILES | TGFb inhibitor | Six1-Eya2 blk | S2 tox | ATXN2 expr inh | CtBP-E1A blk | HepG2 viability
OCC[C@@H]1C[C@H](O)[C@@H](O)[C@]2(OCc3ccc4ccccc4c32)O1 | 1% | -1 | i | 11% | 5 | -14%
CN(C(=O)CSc1cn(CC(=O)N2CCCCC2)c2ccccc12)c1ccccc1 | ? | nt | nt | nt | nt | -18%
CCOC(=O)/C=C/C(=O)Nc1cccc([N+](=O)[O-])c1 | 11µM* | -22 | ? | ? | -2 | 13µM*
CCOc1c(OC(C)=O)ccc(/C=C/c2ccc3cccc(OC(C)=O)c3n2)c1[N+](=O)[O-] | 13µM* | -13 | ? | -1% | -25 | -74%
CCCCN(CC)CCCNC(=O)c1ccc2c(c1)N(Cc1ccc(C)cc1)C(=O)c1ccccc1S2 | 14µM* | nt | nt | nt | nt | 11µM*
CN1/C(=C\C=C2/SC(=S)NC2=O)C(C)(C)c2ccccc21 | 35% | -2 | 28µM* | nt | nt | -40%
Cc1noc2ncnc(Sc3ccc(Cl)cc3)c12 | ? | 4 | ? | -20% | 1 | 14µM*
C#Cc1cccc(Nc2nc(NCc3ccccc3OC)nc3ccsc23)c1 | 11µM* | -4 | 20µM* | 20µM* | -15 | -54%
COc1cc(NC(=O)Cn2nc(C(F)(F)F)c3c2CCC3)cc(OC)c1OC | -16% | nt | i | -25% | nt | -17%
COc1ccccc1-c1cc2nc(C)c(CCC(=O)NCCc3cccc(C)c3)c(C)n2n1 | -54% | nt | i | -15% | nt | -29%
CCC(CC)C1C(C#N)=C(N)Oc2n[nH]c(-c3ccccc3)c21 (stereo not drawn) | ? | -2 | i | ? | 9 | 8.9µM*
Cc1ccc(/C=N/NC(=O)C2CC(=O)N(c3ccccc3)C2)s1 (stereo not drawn) | -1% | 16 | i | -9% | 0 | 3%
COc1cc(-c2cc(C)c3c(OC)ccc(OC)c3n2)cc2c1OCCN(C(=O)C(C)c1n[nH]c(=O)c3ccccc13)C2 (stereo not drawn) | nt | nt | i | nt | nt | nt
COc1cc(/C=C2/SC(=Nc3ccc(O)cc3)NC2=O)cc(OC)c1O | 20% | -71* | i | -11% | 0 | -16%
Cc1ccc(O)c(NC(=O)CCS(=O)(=O)c2nc(-c3cccs3)cc(C(F)(F)F)n2)c1 | 10µM* | nt | nt | nt | nt | 13µM*
O=C(N/N=C/c1cc(Cl)cc([N+](=O)[O-])c1O)c1ccccc1NS(=O)(=O)c1cccs1 | -28% | -77* | nt | nt | -1 | -15%
CCOC(=O)N1CCN(/[N+]([O-])=N/Oc2ccc(C(F)(F)F)cc2[N+](=O)[O-])CC1 | -22% | nt | nt | nt | nt | -21%
CCOC(=O)c1c(C)[nH]c(CCC(=O)Nc2ccc(C)c(F)c2)c1C | 0% | nt | nt | nt | nt | -15%
Cc1ccc(Nc2c3c(nc4ccccc24)CCC3)cc1F | ? | nt | 28µM* | 0% | nt | -56%
COc1ccc(C(=O)CC2(O)C(=O)Nc3c(Cl)ccc(Cl)c32)cc1 (stereo not drawn) | nt | nt | nt | -19% | nt | nt
Cc1[nH]n2c(=O)cc(C(C)(C)C)nc2c1-c1ccccc1 | -2% | -15 | i | 18µM* | -4 | -36%
O=C(O)CCCCCNS(=O)(=O)/C=C/c1ccccc1 | -9% | 10 | ? | -36% | 14 | -2%
CC(C)C[C@H]1CNC(=S)N1C[C@H]1CCCN1C[C@H](Cc1ccc(O)cc1)N1C[C@H](Cc2ccccc2)N(CC2CCCCC2)C1=S | ? | 1 | ? | ? | -10 | -34%
O=C(c1ccc(F)cc1)N1CCc2c([nH]c3ccccc23)C1c1ccc(Cl)cc1 (stereo not drawn) | ? | nt | nt | nt | nt | -25%
CCOC(=O)C(=Cc1cc(=O)c(OC)co1)C(=O)OCC | 7.1µM* | 1 | ? | ? | 9 | 14µM*
SMILES | TGFb inhibitor | Six1-Eya2 blk | S2 tox | ATXN2 expr inh | CtBP-E1A blk | HepG2 viability
CCN(CC)C(=O)C1CCCN(c2ncnc3c2cnn3-c2ccc(Cl)cc2)C1 (stereo not drawn) | -2% | 0 | ? | 13µM* | -13 | -25%
CCCCNc1cc(NC2CCCCC2)c2c3c(onc13)-c1ccccc1C2=O | -15% | nt | i | 0% | nt | -1%
COc1cccc(NS(=O)(=O)c2ccc3[nH]c4c(c3c2)CCCCCC4)c1 | ? | nt | i | -23% | nt | 13µM*
O=C(c1ccccc1)c1nn(-c2ccccc2)c(=O)cc1-c1ccccc1 | 1% | -3 | i | 4% | -6 | -23%
Cc1ccc(C)c(CN2C[C@H](Sc3nc4ccccc4[nH]3)C[C@H]2C(=O)N2CCCN(C)CC2)c1 | nt | nt | i | nt | nt | nt
O=C(CN1C(=O)COc2ccc(S(=O)(=O)N3CCCCCC3)cc21)NCc1ccc(Cl)cc1 | 10µM* | nt | nt | nt | nt | -4%
COCc1[nH]nc2c1C(c1ccc(OC)c(OC)c1)C(C#N)=C(N)O2 (stereo not drawn) | 11% | 0 | i | -3% | -2 | 1%
CCN(CC)CCNC(=O)c1nn(-c2ccc(Cl)cc2)c2c1CCc1cc(OC)ccc1-2 | ? | -10 | ? | ? | 3 | 14µM*
C=CC[C@@H](Cc1ccc(F)cc1)C(=O)OC[C@H]1CCCN1C(=O)[C@@H](CC=C)CC(=O)N(CCO)Cc1ccccc1 | ? | -3 | nt | ? | 0 | -25%
O=C(NCc1ccncc1)C12C[C@H]3C[C@@H](C1)CC(c1ccc(Cl)cc1)(C3)C2 | nt | nt | nt | -4% | nt | nt
CC(C)c1cc(-c2n[nH]c(=O)n2-c2ccc3c(ccn3C)c2)c(O)cc1O | nt | nt | nt | 0.077µM* | nt | nt
O=C1c2cc([N+](=O)[O-])ccc2-c2cc(Br)c(N=C(NO)C(F)(F)F)cc21 | 0% | -21 | i | 0% | -9 | -109%
CCC(C)NC(=O)c1ccc2nc(-c3cccs3)c(-c3cccs3)nc2c1 (stereo not drawn) | -15% | nt | nt | nt | nt | -12%
O=S(=O)(c1ccc(-c2csc(=Nc3ccc(F)cc3)n2CCCCCCO)cc1)N1CCCC1 | ? | nt | ? | 32µM* | nt | -12%
CCn1c(CN2CCC(C)CC2)nc2cc(NC(=O)COc3ccc(Cl)c(C)c3)ccc21 | 4µM* | nt | ? | ? | nt | -37%
COc1ccc2c(c1)C(CC(C)=O)N(c1ccc(-c3cccnc3)cc1)C(c1ccsc1)=C2 (stereo not drawn) | nt | -5 | ? | 4% | 13 | nt
CCn1cnc2cc(NCc3ccc(N(C)C)cc3)ccc21 | 10µM* | -24 | ? | ? | -11 | 7.1µM*!
O=[N+]([O-])c1ccccc1/C=N/N1CCN(Cc2ccccc2)CC1 | -28% | ? | i | 62% | -29 | -34%
COc1ccc(N2C(=O)CC(Cc3ccccc3)C2=O)cc1 (stereo not drawn) | 8% | 0 | i | 13% | 7 | 4%
Cc1[nH]c(N=Nc2ccccc2)nc1N=Nc1ccccc1 | ? | ? | nt | -15% | -66* | -19%
COc1ccc(CN2CCC(n3cc(C(=O)N4CCCC4)nn3)CC2)c(OC)c1C | nt | nt | i | nt | nt | nt
